Bioassay records: PubChem BioAssay, The Scripps Research Institute Molecular Screening Center
DAX1 inh-1 – inhibits human nuclear receptor DAX1 | 340,000 compounds, 0.99% hits | HEK293 Gal4-DAX1 luciferase reporter, luminescence | inhibition, % at 6.75 µM;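 active means inhibition above the mean over all tested compounds plus 3 SD, cut at about 4.2% in these data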;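 further: inhibition shows as a rise in luminescence from relieved DAX1 repression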
hgDAF12 agonist – hgDAF-12 agonism, primary luciferase screen. HEK293 GAL4-hgDAF12 UAS-luciferase reporter, agonist luminescence; normalized to butyrate control. activation, % at 6.8 µM. 370,000 compounds, 1.8% hits. AID 687014;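 active means activation above a cutoff set at the mean of all screened compounds plus 3 SD, cut at about 10% in these data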
AHR activator – activators of human aryl hydrocarbon receptor; P35869; AHR-responsive luciferase reporter cells, luminescence; activation, % at 5 µM; 320,000 compounds, 2.5% hits; AID 2796; in the data active means activation above about 47%
Target sequence (P35869 whole entry, looked up): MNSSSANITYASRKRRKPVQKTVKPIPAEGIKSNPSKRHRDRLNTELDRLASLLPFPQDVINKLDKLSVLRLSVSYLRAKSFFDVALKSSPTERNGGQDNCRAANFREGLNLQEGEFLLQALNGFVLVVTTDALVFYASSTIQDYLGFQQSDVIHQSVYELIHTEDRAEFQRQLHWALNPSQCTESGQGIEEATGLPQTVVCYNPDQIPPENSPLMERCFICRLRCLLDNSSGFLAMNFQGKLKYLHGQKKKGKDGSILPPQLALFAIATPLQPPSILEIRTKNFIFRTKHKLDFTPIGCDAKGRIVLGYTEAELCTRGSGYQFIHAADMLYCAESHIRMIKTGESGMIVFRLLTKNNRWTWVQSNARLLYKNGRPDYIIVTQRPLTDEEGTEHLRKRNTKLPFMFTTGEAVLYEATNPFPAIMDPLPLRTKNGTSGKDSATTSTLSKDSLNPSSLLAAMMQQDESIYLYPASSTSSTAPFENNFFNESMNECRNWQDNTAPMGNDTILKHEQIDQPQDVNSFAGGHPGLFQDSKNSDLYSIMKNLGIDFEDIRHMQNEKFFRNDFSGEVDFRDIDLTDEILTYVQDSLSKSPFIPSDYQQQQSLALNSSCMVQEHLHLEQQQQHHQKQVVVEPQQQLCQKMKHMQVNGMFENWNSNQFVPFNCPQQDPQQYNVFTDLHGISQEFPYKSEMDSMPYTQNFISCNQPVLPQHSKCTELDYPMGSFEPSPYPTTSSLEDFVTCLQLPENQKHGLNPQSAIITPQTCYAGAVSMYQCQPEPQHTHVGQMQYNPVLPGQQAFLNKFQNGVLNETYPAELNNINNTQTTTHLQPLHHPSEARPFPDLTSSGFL
DAX1 inh-2 – blocks DAX1 repression of SF-1 activated StAR promoter. HEK293T StAR-luciferase reporter, SF-1/DAX-1 repression relief. 370,000 compounds, 1.1% hits. AID 652010. inhibition, % at 6.8 µM;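 active means inhibition above the mean over all tested compounds plus 3 SD, cut at about 3.6% in these data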;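 further: higher inhibition means more luminescence from relief of DAX-1 repression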
ssDAF-12 act – activates DAF-12 receptor from parasite S. stercoralis; HEK293 ssDAF-12/GRIP1 lit1-tk-luc reporter, luminescence; % of 3 µM dafachronic acid response; activation, % at 6.8 µM; 370,000 compounds, 1% hits; AID 652126;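 active means activation above the mean over all tested compounds plus 3 SD, cut at about 0.9% in these data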
hcDAF12 agonist – activators of H. contortus DAF-12 nuclear receptor; HEK293 hcDAF-12 lit1-tk-luc reporter, luminescence; 0% DMSO, 100% Δ7-dafachronic acid; activation, % at 6.8 µM; 370,000 compounds, 1.4% hits;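 active means activation above the mean of all tested compounds plus 3 SD, cut at about 5.5% in these data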
Numbers stand for hits; 0 = inactive; - = no result given. An excerpt weighted towards active compounds, which were near 5.7% of everything screened.

SMILES | DAX1 inh-1 | hgDAF12 agonist | AHR activator | DAX1 inh-2 | ssDAF-12 act | hcDAF12 agonist
Cc1occc1-c1nnc(SCC(=O)Nc2ccccn2)o1 | 0 | 0 | 0 | 3.7 | 0 | 0
Nc1nnc(/C=C/c2ccccc2)s1 | 0 | 0 | 0 | 0 | 0 | 5.8
Cc1ccccc1C(=O)NNC(=O)C1CC(=O)N(c2ccc3c(c2)OCCO3)C1 (centres undefined) | 0 | 0 | 0 | 0 | 0 | 0
COc1cccc(/C=C2\SC(=S)N(CC3CCCO3)C2=O)c1 (centres undefined) | 0 | 13 | 0 | 0 | 0 | 0
O=C1N=C(N2CCOCC2)S/C1=C\c1cccnc1 | 0 | 0 | 0 | 0 | 0 | 0
CCSc1nnc(NC(=O)c2ccco2)s1 | 0 | 0 | 0 | 0 | 0 | 0
O=C(Nc1nnc(/C=C/c2ccccc2)s1)c1ccco1 | 0 | 0 | 0 | 0 | 1.6 | 0
CC(C)N(C(=O)CSc1nc2ccccc2c(=O)[nH]1)C(C)C | 0 | 0 | 0 | 0 | 0 | 0
COc1ccc(C(C(=O)NC(C)(C)C)n2c(-c3ccc(C(F)(F)F)cc3)nc3ccccc32)cc1 (centres undefined) | - | 0 | - | 0 | 0 | 0
CC1(C)CC(=O)C(N=Nc2cccc([N+](=O)[O-])c2)=C(O)C1 | 6.1 | 0 | 0 | 0 | 0 | 0
CC(C)C(=O)Nc1cccc(C(=O)Nc2cc([N+](=O)[O-])ccc2Cl)c1 | 0 | 0 | 0 | 0 | 0 | 0
Cc1ccc(NC(=S)N(CCC(C)C)C(C)c2ccncc2)c(Cl)c1 (centres undefined) | 0 | 0 | 0 | 0 | 0 | 0
O=C(NCC1CCCO1)c1cccc2ccccc12 (centres undefined) | 0 | 0 | 0 | 0 | 0 | 0
COc1ccc(CN2CCNC(=O)C2CC(=O)NCc2csc(C(C)C)n2)c(OC)c1 (centres undefined) | - | 0 | 47.3 | 0 | 0 | 0
Cc1cccc(-n2c(C)cc(/C=C3\NC(=O)NC3=O)c2C)c1 | 0 | 0 | 81.5 | 0 | 0 | 0
O=C(COc1ccc(S(=O)(=O)NCc2ccccc2)cc1Cl)NCc1ccccn1 | 0 | 0 | 0 | 0 | 0 | 0
COc1ccc(OC)c(CNC(=O)CCCc2cn(C)c3ccccc23)c1 | 0 | 0 | 71 | 0 | 0 | 0
COc1ccc(N2CCCC2)c(NC(=O)COc2ccccc2Cl)c1 | 0 | 0 | 0 | 0 | 1.5 | 0
C=CCOc1ccccc1/C=N/NC(=O)c1ccc(Cl)cc1Cl | 0 | 0 | 69.5 | 0 | 0 | 0
C/C(=N\Nc1ccccn1)c1ccc(Br)s1 | - | 0 | 70 | 0 | 0 | 0
Cn1c(=O)[nH]c(=O)c2c1nc(SCC(=O)O)n2CCOc1ccccc1 | 0 | 0 | 0 | 0 | 0.9 | 0
COc1ccc2cc3c(N)nn(C(=O)Cc4c[nH]c5ccccc45)c3nc2c1 | 0 | 14 | 0 | 0 | 0 | 0
C=C(C)C1(O)OC(=O)C=C1OC (centres undefined) | 0 | 0 | 0 | 0 | 0 | 6.5
CC1=NN(C(N)=S)C(=O)C1N=Nc1cccc2ccccc12 (centres undefined) | - | - | 92.7 | - | - | -
CC(C)Cn1c(Br)nc2c1c(=O)n(CCC#N)c(=O)n2C | 4.3 | 0 | 0 | 0 | 0 | 0
SMILES | DAX1 inh-1 | hgDAF12 agonist | AHR activator | DAX1 inh-2 | ssDAF-12 act | hcDAF12 agonist
Cc1cc(NC(=O)C2CC(=O)N(c3cccc(Cl)c3)C2)no1 (centres undefined) | 0 | 0 | 0 | 0 | 0 | 0
C=c1[nH]cc(C(C)c2c(C)n(C)c3ccccc23)/c1=C/C (centres undefined) | - | 0 | - | 0 | 0 | 6.0
O=S(=O)(Nc1ccc(-c2nc3cccnc3s2)cc1)c1ccccc1F | 0 | 0 | 56 | 0 | 0 | 0
O=C(Nc1ccccc1O)c1ccc2c(c1)C(=O)N(N1C(=O)c3ccccc3C1=O)C2=O | 0 | 0 | 0 | 0 | 1.3 | 5.9
S=c1[nH]nc(-c2cc(-c3ccccc3)n[nH]2)n1/N=C/c1ccccc1 | 7.3 | 0 | 0 | 0 | 0 | 0
COc1ccc(Cl)cc1NC(=O)C/C(C)=N/NC(=O)c1ccccc1Cl | 0 | 0 | 0 | 0 | 0 | 0
Clc1cccc(CSc2ccc(-c3ccco3)nn2)c1 | 0 | 0 | 0 | 0 | 0 | 0
CCOC(=O)c1sc(NC(=O)Nc2ccccc2F)nc1C | 0 | 0 | 0 | 3.7 | 0 | 0
O=C(C=Cc1ccccc1Cl)c1ccccc1 | 0 | 0 | - | 0 | 0 | 0
O=C(NCC1([N+](=O)[O-])CN(C(=O)c2ccccc2)CN(C(=O)c2ccccc2)C1)c1ccccc1 | 0 | 0 | 0 | 0 | 0 | 0
S=C(Nc1cccc2ccccc12)Nc1cccc2ccccc12 | 0 | 0 | - | 0 | 0 | 0
CC(C)c1ccc(NC(=O)c2cc(S(=O)(=O)N3CCCC3)c[nH]2)cc1 | 0 | 0 | 49 | 0 | 0 | 0
O=C(Nc1cc2c(cc1C(=O)O)OCCCO2)c1ccc(C(F)(F)F)cc1 | 0 | 0 | 73.4 | 0 | 0 | 0
COc1ccc(/C=C2\N=C(c3ccc(C)cc3)OC2=O)cc1 | 0 | 0 | 0 | 0 | 0 | 0
COc1ccc(-c2cc3c(=O)n(CC(=O)N4CCN(C)CC4)ncn3n2)cc1 | 0 | 0 | 73 | 0 | 0 | 0
COc1ccc(-c2cccc3c4c([nH]c23)[C@@H]2C[C@H]3[C@@H](C(=O)N2CC4)[C@H](C)ON3C)cc1 | - | 0 | - | 0 | 0 | 0
CC1(C)Cc2nc3sc(C(=O)NCCCO)c(N)c3cc2CO1 | 6.5 | 0 | 0 | 0 | 0 | 0
Cc1cc(C)c(S(=O)(=O)c2ccccc2)c(OC(=O)c2cc(F)c(F)cc2Cl)n1 | 0 | 0 | 0 | 0 | 0 | 0
O=C(O)c1cc2c(cc1NC(=O)c1ccccc1C(F)(F)F)OCCCO2 | 0 | 0 | 0 | 0 | 0 | 0
c1ccc(-c2nc(-c3ccncc3)no2)cc1 | 0 | 0 | 0 | 0 | 0 | 0
COc1ccc(-c2cc3c(=O)n(CC(=O)N4CCCCC4)ncn3n2)cc1 | 0 | 0 | 0 | 0 | 0 | 0
Cc1nc(-c2noc(-c3ccccc3Cl)n2)c(C(F)(F)F)o1 | 0 | 0 | 0 | 0 | 0 | 0
O=C(N/N=C/c1ccc2c(c1)OCO2)c1cc2ccccc2o1 | 0 | 0 | 69.0 | 0 | 0 | 0
CNC(=O)CSc1nc2c([nH]c3ccccc32)c(=O)n1CCOC | 0 | 0 | 0 | 0 | 0 | 5.6
COc1cc(CC(=O)N2CCN(C(=O)C3CCCO3)CC2)cc(OC)c1OC (centres undefined) | 0 | 0 | 0 | 0 | 0 | 0
SMILES | DAX1 inh-1 | hgDAF12 agonist | AHR activator | DAX1 inh-2 | ssDAF-12 act | hcDAF12 agonist
Cc1cc(=O)oc2c1c(C)nn2-c1cccc(Cl)c1 | 0 | 0 | 71.4 | 0 | 0 | 0
Cc1nn(-c2ccc(Cl)cc2)c(N)c1C(O)(CSc1nccn1C)C(F)(F)F (centres undefined) | 0 | 0 | 48 | 0 | 1.0 | 0
Nc1ccccc1C(=O)Nc1nccs1 | 0 | 0 | 0 | 0 | 0 | 0
CC(C)[C@H](NC(=O)N1CC(=O)Nc2ccccc21)C(=O)N[C@H](Cc1c[nH]c2ccccc12)C(=O)O | 0 | 0 | 0 | 0 | 1.6 | 0
O=C(N/N=C/c1ccco1)c1cccc(N2CCCC2=O)c1 | 0 | 11 | 0 | 0 | 0 | 0
C/C(=N\NC(=O)c1nnn(-c2nonc2N)c1CN1CCC(C)CC1)c1ccc(Br)cc1 | 0 | 0 | - | 0 | 0 | 0
CC1=NN(C(N)=S)C(=O)C1N=Nc1cccc([N+](=O)[O-])c1 (centres undefined) | 6.8 | 0 | 63.0 | 0 | 0 | 0
